Test results published in PubChem BioAssay AID1159580 (chemical genetic matrix, 2015).
Among all 5,500 compounds or so, about 2,000 (36%) were called active. Another 18% or so got no clear call; they are omitted. Rule as the data show it: active = normalized growth mostly below about 0.91 (no sharp cut-off); inconclusive = no clear call, values can overlap the other calls; inactive = mostly above about 0.92. The list shows a part of the results.

Test: chemical genetic growth profiling, strain panel (AID 1159580);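 also: tested at 20 µM; growth read once vehicle control cultures reached saturation at 30 °C; 1 = growth at the plate median or of vehicle wells; lower values mean less growth of the strain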
Conditions: S. cerevisiae deletion strains, growth OD
[1] = locus YAL013W, strain DEP1, hits give low values
[2] = locus YHR030C, strain SLT2, hits give low values
[3] = locus YJR075W, strain HOC1, hits give low values
[4] = locus YNL153C, strain GIM3, hits give low values

Measured: normalized growth

CNCCCC1c2ccccc2C=Cc2ccccc21
inactive: [1] 0.989 | locus YAL040C, strain CLN3, hits give low values 1.08 | locus YCL061C, strain MRC1 (second series), hits give low values 1 | locus YDR363W, strain ESC2, hits give low values 1.03 | locus YER002W, strain NOP16, hits give low values 1.01 | [2] 0.974 | locus YHR079C, strain IRE1, hits give low values 0.965 | locus YJL095W, strain BCK1, hits give low values 0.959 | locus YJR066W, strain TOR1, hits give low values 0.954 | [3] 0.985 | locus YLR113W, strain HOG1, hits give low values 0.956 | locus YMR307W, strain GAS1, hits give low values 1 | [4] 1.02 | locus YNL175C, strain NOP13, hits give low values 1.01 | locus YNL183C, strain NPR1, hits give low values 0.924 | locus YNL197C, strain WHI3, hits give low values 1.02 | locus YNL224C, strain SQS1, hits give low values 1.06 | locus YOR083W, strain WHI5 (second series), hits give low values 1.04 | locus YOR231W, strain MKK1, hits give low values 0.976 | locus YPL055C, strain LGE1, hits give low values 1 | locus YPL256C, strain CLN2, hits give low values 0.945

C=Cc1c(SC)sc(C(=O)O)c1C
active: [1] 0.869 | locus YBR229C, strain ROT2, hits give low values 0.766 | locus YCL061C, strain MRC1, hits give low values 0.746 | locus YDL101C, strain DUN1, hits give low values 0.705 | locus YGR078C, strain PAC10, hits give low values 0.794 | locus YHR087W, strain rtc3, hits give low values 0.761 | locus YJR043C, strain POL32, hits give low values 0.807 | [3] 0.636 | locus YLR058C, strain SHM2 (second series), hits give low values 0.889 | locus YLR262C, strain YPT6, hits give low values 0.776 | locus YMR219W, strain ESC1, hits give low values 0.804 | locus YMR263W, strain SAP30, hits give low values 0.869 | [4] 0.771 | locus YNL322C, strain KRE1, hits give low values 0.865
inactive: locus YDL134C, strain PPH21, hits give low values 1.01 | locus YDR150W, strain NUM1, hits give low values 0.869 | locus YEL061C, strain CIN8, hits give low values 0.999 | [2] 1.05 | locus YJL187C, strain SWE1, hits give low values 1.05 | locus YLR039C, strain RIC1, hits give low values 0.795 | locus YLR085C, strain ARP6, hits give low values 1.05 | locus YML094W, strain GIM5, hits give low values 1.01 | locus YNL128W, strain TEP1, hits give low values 1.04 | locus YNL298W, strain CLA4 (second series), hits give low values 1.02 | locus YNR030W, strain Alg12, hits give low values 0.979 | locus YOL006C, strain TOP1, hits give low values 1.07 | locus YPL241C, strain CIN2, hits give low values 0.966 | locus YPR135W, strain CTF4, hits give low values 1.1
